Experimental data: PubChem BioAssay AID1159580 (chemical genetic matrix, 2015)
Where “and” joins values, the source holds several entries; their conditions need not be identical. Identical values can stand only once. The whole screen tested about 5,500 compounds, of which about 2,000 (36%) were called active. Another 18% or so got no clear call; they are omitted. Rule as the data show it: active = normalized growth mostly below about 0.91 (no sharp cut-off); inconclusive = no clear call, values can overlap the other calls; inactive = mostly above about 0.92. The list shows a part of the results.

Test: chemical genetic growth profiling, strain panel (AID 1159580);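 also: tested at 20 µM; growth read once vehicle control cultures reached saturation at 30 °C; 1 = growth at the plate median or of vehicle wells; lower values mean less growth of the strain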
Conditions: growth OD

Measured: normalized growth

Nc1ccc(C(=O)O)c(O)c1
inactive: S. cerevisiae deletion strains, locus YKL009W, strain mrt4, hits give low values 1 | S. cerevisiae deletion strains, locus YKL068W, hits give low values 0.999 | S. cerevisiae deletion strains, locus YKL085W, strain MDH1 (second series), hits give low values 0.995 | S. cerevisiae deletion strains, locus YKL085W, strain MDH1, hits give low values 0.995 | S. cerevisiae deletion strains, locus YKL160W, strain elf1, hits give low values 0.947 | S. cerevisiae deletion strains, locus YKL190W, strain CNB1, hits give low values 1.01 | S. cerevisiae deletion strains, locus YKR001C, strain vps1, hits give low values 0.992 | S. cerevisiae deletion strains, locus YKR026C, strain gcn3, hits give low values 0.994 | S. cerevisiae deletion strains, locus YKR091W, strain srl3, hits give low values 0.989 | S. cerevisiae deletion strains, locus YLL001W, strain dnm1, hits give low values 0.924 | S. cerevisiae deletion strains, locus YLL026W, hits give low values 1 | S. cerevisiae deletion strains, locus YLL041C, strain sdh2, hits give low values 0.992 | S. cerevisiae deletion strains, locus YLR027C, strain aat2, hits give low values 1 | S. cerevisiae deletion strains, locus YLR039C, strain RIC1, hits give low values 1.02 | S. cerevisiae deletion strains, locus YLR058C, strain SHM2, hits give low values 1.01 | S. cerevisiae deletion strains, locus YLR102C, strain apc9, hits give low values 0.998 | S. cerevisiae deletion strains, locus YLR113W, strain HOG1, hits give low values 1.03 and 1.02 | S. cerevisiae deletion strains, locus YLR221C, strain rsa3, hits give low values 0.968 | S. cerevisiae deletion strains, locus YLR258W, strain gsy2, hits give low values 1.01 | S. cerevisiae deletion strains, locus YLR262C, strain YPT6 (second series), hits give low values 0.961 | S. cerevisiae deletion strains, locus YLR262C, strain YPT6, hits give low values 1.06 | S. cerevisiae deletion strains, locus YLR268W, strain sec22, hits give low values 0.99 | S. cerevisiae deletion strains, locus YLR320W, strain mms22, hits give low values 0.954 | S. cerevisiae deletion strains, locus YLR330W, strain CHS5, hits give low values 1.01 | S. cerevisiae deletion strains, locus YLR342W, strain FKS1 (second series), hits give low values 1.04 | S. cerevisiae deletion strains, locus YLR342W, strain FKS1, hits give low values 0.997 | S. cerevisiae deletion strains, locus YLR357W, strain rsc2, hits give low values 0.955 | S. cerevisiae deletion strains, locus YLR370C, strain arc18, hits give low values 0.995 | S. cerevisiae deletion strains, locus YLR371W, strain rom2, hits give low values 0.997 | S. cerevisiae deletion strains, locus YLR384C, strain iki3, hits give low values 0.994 | S. cerevisiae deletion strains, locus YLR418C, strain cdc73, hits give low values 0.996 | S. cerevisiae deletion strains, locus YML016C, strain PPZ1, hits give low values 1.01 | S. cerevisiae deletion strains, locus YML032C, strain rad52, hits give low values 1 | S. cerevisiae deletion strains, locus YML120C, strain ndi1, hits give low values 0.978 | S. cerevisiae deletion strains, locus YML124C, strain tub3, hits give low values 0.996 | S. cerevisiae deletion strains, locus YMR058W, strain fet3, hits give low values 0.995 | S. cerevisiae deletion strains, locus YMR078C, strain ctf18, hits give low values 1 | S. cerevisiae deletion strains, locus YMR125W, strain sto1, hits give low values 0.945 | S. cerevisiae deletion strains, locus YMR129W, hits give low values 0.999 | S. cerevisiae deletion strains, locus YMR205C, strain PFK2, hits give low values 0.939 | S. cerevisiae deletion strains, locus YMR223W, strain ubp8, hits give low values 1 | S. cerevisiae deletion strains, locus YMR231W, strain pep5, hits give low values 0.985 | S. cerevisiae deletion strains, locus YMR263W, strain SAP30, hits give low values 1 | S. cerevisiae deletion strains, locus YMR307W, strain GAS1, hits give low values 0.991 | S. cerevisiae deletion strains, locus YNL067W, strain RPL9B, hits give low values 1.01 | S. cerevisiae deletion strains, locus YNL071W, strain lat1, hits give low values 0.986 | S. cerevisiae deletion strains, locus YNL153C, strain GIM3, hits give low values 0.998 | S. cerevisiae deletion strains, locus YNL183C, strain NPR1, hits give low values 0.959 and 0.981 | S. cerevisiae deletion strains, locus YNL209W, strain ssb2, hits give low values 0.997 | S. cerevisiae deletion strains, locus YNL233W, strain BNI4, hits give low values 0.998 | S. cerevisiae deletion strains, locus YNL248C, strain rpa49, hits give low values 0.967 | S. cerevisiae deletion strains, locus YNL250W, strain rad50, hits give low values 1 | S. cerevisiae deletion strains, locus YNL271C, strain bni1, hits give low values 0.985 | S. cerevisiae deletion strains, locus YNL298W, strain CLA4, hits give low values 0.989 | S. cerevisiae deletion strains, locus YNL307C, strain MCK1, hits give low values 1 | S. cerevisiae deletion strains, locus YNL322C, strain KRE1 (second series), hits give low values 0.977 | S. cerevisiae deletion strains, locus YNL322C, strain KRE1, hits give low values 1.01 | S. cerevisiae deletion strains, locus YNR049C, strain mso1, hits give low values 0.994 | S. cerevisiae deletion strains, locus YNR052C, strain pop2, hits give low values 0.998 | S. cerevisiae deletion strains, locus YOL006C, strain TOP1, hits give low values 1.04 | S. cerevisiae deletion strains, locus YOL012C, strain htz1 0.886 | S. cerevisiae deletion strains, locus YOL147C, strain pex11, hits give low values 0.999 | S. cerevisiae deletion strains, locus YOR001W, strain rrp6, hits give low values 1.04 | S. cerevisiae deletion strains, locus YOR061W, strain CKA2, hits give low values 1.01 | S. cerevisiae deletion strains, locus YOR069W, strain VPS5, hits give low values 1.01 | S. cerevisiae deletion strains, locus YOR070C, strain gyp1, hits give low values 0.995 | S. cerevisiae deletion strains, locus YOR080W, strain dia2, hits give low values 1 | S. cerevisiae deletion strains, locus YOR083W, strain WHI5, hits give low values 0.945 | S. cerevisiae deletion strains, locus YOR106W, strain vam3, hits give low values 0.999 | S. cerevisiae deletion strains, locus YOR136W, strain idh2, hits give low values 0.992 | S. cerevisiae deletion strains, locus YOR144C, strain elg1, hits give low values 0.996 | S. cerevisiae deletion strains, locus YOR184W, strain ser1, hits give low values 0.997 | S. cerevisiae deletion strains, locus YOR231W, strain MKK1, hits give low values 1.01 and 1.04 | S. cerevisiae deletion strains, locus YOR265W, strain rbl2, hits give low values 0.997 | S. cerevisiae deletion strains, locus YOR270C, strain vph1, hits give low values 0.987 | S. cerevisiae deletion strains, locus YOR290C, strain snf2, hits give low values 0.963 | S. cerevisiae deletion strains, locus YOR316C, strain cot1, hits give low values 0.997 | S. cerevisiae deletion strains, locus YPL051W, strain arl3, hits give low values 0.979 | S. cerevisiae deletion strains, locus YPL055C, strain LGE1, hits give low values 1.01 | S. cerevisiae deletion strains, locus YPL078C, strain atp4, hits give low values 0.946 | S. cerevisiae deletion strains, locus YPL106C, strain sse1, hits give low values 0.968 | S. cerevisiae deletion strains, locus YPL240C, strain hsp82, hits give low values 0.991 | S. cerevisiae deletion strains, locus YPL241C, strain CIN2, hits give low values 1.01 | S. cerevisiae deletion strains, locus YPL256C, strain CLN2, hits give low values 1.03 and 1.04 | S. cerevisiae deletion strains, locus YPR119W, strain clb2, hits give low values 0.998 | S. cerevisiae deletion strains, locus YPR141C, strain kar3, hits give low values 0.999 | S. cerevisiae deletion strains, locus YPR163C, strain tif3, hits give low values 0.99 | S. cerevisiae deletion strains, locus YPR167C, strain met16, hits give low values 1.01 | S. cerevisiae deletion strains, strain wtn01, hits give low values 0.984 | S. cerevisiae strains, strain wild type, hits give low values 1.01
